Screening data as filed in PubChem.
The sample as a whole holds a higher share of hits than the screen did.
IDE exosite FP – displaces the probe from the exo-site of human IDE; P14735; purified IDE, FL-6b probe fluorescence polarization; stronger effect = lower value; z-score at 20 µM; 17,000 compounds, 6.3% hits;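 active means z-score of -3 or lower, meaning strong loss of probe binding signal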;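 further: His-tagged human IDE residues 42-1019 made in E. coli with 30 nM FL-6b probe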
* marks the source's active call; other numbers are inactive results; ! = a repeat was not active.

SMILES	IDE exosite FP
CCC(=O)N1[C@H](CO)[C@@H](c2ccc(-c3cccc(F)c3)cc2)[C@H]1CNC(C)=O	4.8
C[C@@H]1CN([C@H](C)CO)C(=O)c2cc(-c3ccc(C#N)cc3)cnc2O[C@H]1CN(C)Cc1cccnc1	-0.4
COc1ccc(C#Cc2ccc([C@@H]3[C@@H](CO)N4CCCCN(C)C[C@@H]34)cc2)cc1	0.079
COCC(=O)N1[C@H](C#N)[C@@H](c2ccccc2C2=CCCCC2)[C@H]1CO	-0.47
COc1cccc(S(=O)(=O)N2[C@@H]3CNC[C@H]2C3c2ccc(/C=C/c3ccccc3)cc2)c1 (stereo partly specified)	0.22
O=C(c1ccc(F)cc1)N1CC(=O)N2[C@H](CO)[C@@H](c3ccc(-c4ccccc4F)cc3)[C@H]2C1	0.69
CCC(=O)N(C)C[C@H]1[C@@H](c2ccc(-c3cccnc3)cc2)[C@@H](CO)N1C(C)=O	-0.32
O=C(c1cccc(F)c1)N1CCCCN2[C@@H](CO)[C@H](c3ccc(C#CC4(O)CCCC4)cc3)[C@@H]2C1	-1
COc1cccc(-c2ccc([C@@H]3[C@@H](CO)N(C(=O)Cc4ccccc4)[C@H]3C#N)cc2)c1	3.6
O=C(NC[C@H]1N[C@@H](CO)[C@H]1c1ccc(-c2ccccc2F)cc1)c1ccccn1	-2.5
CN1C(=O)c2cc(NC(=O)Cc3cccs3)ccc2OC[C@H]2O[C@H](CC(=O)NCCCN3CCOCC3)CC[C@@H]21	-0.35
CC=Cc1ccc2n(c1=O)C[C@H]1[C@H](CO)[C@@H](C(=O)N3CCOCC3)N(Cc3ccccc3)[C@@H]21 (mixture of isomers)	1.8
COc1cccc(-c2ccc([C@@H]3[C@@H](CO)N4C(=O)CN(C(=O)CN5CCOCC5)C[C@H]34)cc2)c1	-3.8*
CCCNC(=O)C[C@H]1CC[C@@H]2[C@H](COc3ccc(NC(=O)CC)cc3C(=O)N2C)O1	-0.32
O=C(C1CC1)N1CC(=O)N2[C@H](CO)[C@@H](c3ccc(C#Cc4cccc(F)c4)cc3)[C@H]2C1	-3.1*
COCC#Cc1ccc([C@@H]2[C@@H](CO)N3C(=O)CN(C(=O)C4CCCCC4)C[C@@H]23)cc1	1.2
CCS(=O)(=O)Nc1ccc2c(c1)C(=O)N(C)C[C@H](OC)[C@H](C)CN(C(=O)c1ccc3c(c1)OCO3)[C@@H](C)CO2	1.2
COc1cccc(CN2[C@@H]3CNC[C@H]2C3c2ccc(-c3cccnc3)cc2)c1 (stereo partly specified)	2
Cc1cccc(S(=O)(=O)N2C[C@@H]3N[C@H](C2)C3c2ccc(-c3ccccc3C)cc2)c1 (stereo partly specified)	-6.6*!
COc1ccccc1NC(=O)N1CCCCN2[C@H](CO)[C@@H](c3ccc(C#Cc4ccccc4)cc3)[C@@H]2C1	3.8
N#C[C@@H]1[C@@H](c2ccc(-c3ccncc3)cc2)[C@@H](CO)N1C(=O)C1CCC1	1.6
O=C(c1ccncc1)N1CC(=O)N2[C@H](CO)[C@H](c3ccc(-c4ccccc4F)cc3)[C@H]2C1	-4.8*
C/C=C/c1ccc([C@H]2[C@@H](C#N)N(c3nc(CC)cs3)[C@@H]2CO)cc1	1.4
C/C=C/c1ccc([C@H]2[C@@H](CO)N(S(C)(=O)=O)[C@H]2CNC(C)C)cc1	1
N#C[C@H]1[C@@H](c2ccccc2)[C@H](CO)N1C(=O)Cc1ccccc1	1.8
SMILES	IDE exosite FP
O=C(Nc1cc(F)ccc1F)N1CC(=O)N2[C@H](C1)[C@@H](c1ccc(-c3cccnc3)cc1)[C@@H]2CO	-8.2*
O=C(C1CCOCC1)N1CC(=O)N2[C@@H](CO)[C@@H](c3ccc(Br)cc3)[C@@H]2C1	1.4
O=C(Cc1ccccn1)N1CC2(C1)[C@@H](c1ccccc1)[C@@H](CO)N2C(=O)c1ccncc1	-3.3*
COc1cccc(NC(=O)N2CC(=O)N3[C@H](CO)[C@H](c4ccc(Br)cc4)[C@H]3C2)c1	1.4
OC[C@@H]1[C@H](c2ccc(C3=CCCCC3)cc2)[C@@H]2CN(CCC(F)(F)F)CCCCN12	2
COCC(=O)N1CCCCN2[C@H](CO)[C@H](c3ccc(-c4ccc(C)cc4)cc3)[C@@H]2C1	1.9
COc1cccc(CN2[C@@H]3CNC[C@H]2C3c2ccc(/C=C/c3ccccc3)cc2)c1 (stereo partly specified)	-0.84
Cc1ccc(-c2ccc([C@@H]3[C@H](CO)N4C(=O)CN(C(=O)c5ccncc5)C[C@@H]34)cc2)cc1	1.8
Cc1cccc(S(=O)(=O)N2[C@@H]3CNC[C@H]2C3c2ccc(-c3cncnc3)cc2)c1 (stereo partly specified)	1.9
O=C(NC1CCCCC1)N1CC(=O)N2[C@H](CO)[C@H](c3ccc(-c4cccc(F)c4)cc3)[C@@H]2C1	-0.028
CO[C@H]1CC[C@H]2CCOc3ccc(C#N)cc3C(=O)N(C)CC3(CCCCC3)CC(=O)N(C)C[C@H]1O2	-0.39
CCCNC(=O)N1[C@H](CO)[C@@H](c2ccccc2-c2ccc(OC)cc2)[C@@H]1C#N	0.35
O=C(CC1CC1)N1CC(=O)N2[C@H](CO)[C@@H](c3ccc(/C=C/c4ccccc4)cc3)[C@@H]2C1	-1.2
O=C1CN(S(=O)(=O)Cc2ccccc2)C[C@H]2[C@@H](c3ccc(C#CC4CC4)cc3)[C@H](CO)N12	0.85
